# Only some compounds are listed: those with a hit (about 3.7% of all), similar ones and a draw of the others.
# Nrf2 activator – qHTS of Nrf2 Activators; AREc32 ARE-luciferase reporter (MCF7-derived line), luminescence, 24 h; Potency, µM (titrated, usually from 46.1 µM), for inactives: top-dose activation, actives largely listed as activators; 410,000 compounds, 0.31% hits; AID 624171, 2012; note: potency is the fitted concentration of half-maximal effect; % of control where 0% means no effect; nearly all actives have a fitted effect of over 65% in size
#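 Luminescent ARE reporter assay in AREc32_Fluc cells: overnight plating at 37 deg C, 24 hr compound incubation, Steady-Glo added, 30 min RT before reading.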
# A549 tox – Nrf2 qHTS screen for inhibitors: counterscreen for cytotoxicity; 390,000 compounds, 0.16% hits; A549 ARE-Fluc cells, CellTiter-Fluor viability, 18-24 h; Potency, µM (doses to about 46 µM), for inactives: at the top dose activity change, negative = cytotoxicity, usual class: inhibitors; AID 504648, 2011; note: potency is the fitted concentration of half-maximal effect; % is set by controls: 0 for no effect and ±100 for the full control effect
#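 Cytotoxicity counterscreen: CellTiter-Fluor fluorescence was measured in A549 ARE_Fluc cells after 18-24 h of compound exposure in a concentration series. The subsequent BugLite luminescent read reports ARE-luciferase activity.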
# Nrf2 block – Nrf2 qHTS screen for inhibitors; A549 ARE-Fluc reporter, luciferase luminescence, 18-24 h; Potency, µM (titrated, usually from 46 µM), for the others: top-dose activity change, negative = inhibition, most hits filed as inhibitors; 360,000 compounds, 2.1% hits; note: potency is the fitted concentration of half-maximal effect; % is set by controls: 0 for no effect and ±100 for the full control effect; nearly all actives have a fitted effect of over 60% in size
#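 Quantitative HTS in A549 cells stably bearing an antioxidant response element-firefly luciferase construct. Inhibition of Nrf2-driven transcription was scored by luminescence after 18-24 h of compound exposure at 37 °C.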
# ClpP mod – qHTS Assay for Activators of ClpP. 340,000 compounds, 1.9% hits. purified B. subtilis ClpP, FRET peptide cleavage, 20 min. Potency, µM (highest dose often 57.5 µM), for inactives: top-dose activity change, negative = active; active = well fitted falling curve with a large enough effect; inconclusive = small, poorly fitted or top-dose-only effect; inactive = no such curve, though single readings can be large or run the other way; note: potency is the fitted concentration of half-maximal effect; the source files actives as falling curves though it sought activators and does not explain the sign; nearly all actives have a fitted effect of over 65% in size
# Target sequence (P80244 whole entry, looked up): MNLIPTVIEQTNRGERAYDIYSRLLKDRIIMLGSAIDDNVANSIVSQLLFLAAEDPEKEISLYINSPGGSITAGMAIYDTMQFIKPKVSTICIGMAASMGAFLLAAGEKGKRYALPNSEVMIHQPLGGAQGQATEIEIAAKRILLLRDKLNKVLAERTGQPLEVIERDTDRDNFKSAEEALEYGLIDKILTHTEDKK
#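 Purified B. subtilis ClpP, 10 microg/mL final in Tris/HCl pH8 with KCl, BSA, glycerol and Tween-20, cleaved an Abz/nitrotyrosine-quenched decapeptide. Fluorescence (ex 320, em 430) was read at 0 and 20 min at room temperature. Delta was normalized to 5.8 microM ADEP and DMSO/no-enzyme controls.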
# miR-21 reporter – qHTS Assay for Modulators of miRNAs and/orActivators of miR-21; HeLa miR-21 FLuc reporter, luciferase, 48 h; Potency, µM (doses to about 38.3 µM), without a hit: at the top dose activity change, positive = activation, usual class: activators; 340,000 tested, under 10 active; AID 2288, 2010;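 note: % of control where 0% means no effect; miR-21 action dims this reporter so a rising signal means less miR-21 action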
#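 HeLa cells stably expressing CMV-driven firefly luciferase with a downstream miR-21 binding sequence, endogenously expressing miR-21, were treated with titrations (up to about 40uM final) for 48 hours at 37 degree Celsius. Luciferase luminescence was read after lysis.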
# p53 reactivation – qHTS assay for re-activators of p53 using a Luc reporter; H1299 p53-A138V BP100-luciferase reporter, luminescence, 24 h; Potency, µM (highest dose often 92.2 µM), for the others: at the top dose activity change, positive = activation, hits mostly activators; 320,000 compounds, 0.063% hits; AID 504706, 2011; note: potency is the fitted concentration of half-maximal effect; % of control where 0% means no effect; nearly all actives have a fitted effect of over 45% in size
#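 p53-null H1299 cells stably carrying temperature-sensitive p53-A138V and a BP100-luciferase reporter were pinned with compounds (4-point, 1:5 series) and held 24 hrs at 37 deg C. Luminescence was read 10 min after detection reagent.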
# * marks the source's active call; other numbers are inactive results; ? = inconclusive; . = not tested or not shown; [ ] = dose if it differs, or a comment. Unless noted, calls come from the whole dose curve; as a rule, active = well fitted curve in the direction sought with a large enough effect; inconclusive = small, poorly fitted or top-dose-only effect, or another doubt; inactive = no such curve, though single readings can be large; an effect the other way counts as inactive or inconclusive.
SMILES,Nrf2 activator,A549 tox,Nrf2 block,ClpP mod,miR-21 reporter,p53 reactivation
Cc1c(C(C)C)c(=O)n(-c2ccc(S(=O)(=O)N3CCOCC3)cc2)n1C,-0.4%,1.2%,?,.,-1.3%,-0.9%
Cc1nn(-c2ccc3nncn3n2)c(C)c1CCC(=O)Nc1ccc(OC(F)(F)F)cc1,3.8%,0.3%,.,0.3%,-5.8%,.
Cc1c(S(=O)(=O)N(C)C2CCCCC2)c(=O)n(C)c(=O)n1C,-0.8%,-0.8%,15.0%,12.6µM*,.,3.3%
COc1ccc(-c2cc(C(=O)N3CCOCC3)c3ccccc3n2)cc1OC,4.8%,2.8%,17.3%,-3.6%,.,-2.2%
Cc1cc(C)n(C(=O)c2ccccc2[N+](=O)[O-])n1,2.2%,7.9%,12.7%,35.5µM*,0.1%,15.2%
O=C(Nc1ccccc1Cl)c1cc(C2CCCCN2C(=O)c2ccccc2)on1 (stereo not given),0.6%,.,.,-0.6%,.,.
CCN(C1CCCCC1)S(=O)(=O)c1ccc(S(=O)(=O)NCc2ccncc2)cc1,-0.7%,-2.5%,8.2µM*,-0.5%,19.5%,6.3%
Cc1ccc(C(=O)/C=C/c2ccc(F)cc2)o1,?,1.8%,15.7%,-3.3%,3.5%,44.7µM*
Cc1ccc(CNc2ncnc3cc(Cl)ccc23)cc1,23.5%,-5.0%,20.6µM*,-4.7%,21.2%,-0.8%
CCN(CC)S(=O)(=O)c1ccc(C(=O)NCCSc2c(-c3ccc(OC)cc3)[nH]c3ccccc23)cc1,7.6%,-11.8%,?,-20.5%,26.9%,.
CCn1cc(C(=O)N2CCN(c3cccc(Cl)c3)CC2)c(=O)c2cc(S(=O)(=O)N3CCC(C)CC3)ccc21,0.1%,-3.5%,20.6µM*,0.6%,19.5%,.
Cn1nc(C(=O)NCc2cccc(Cl)c2)c2c1-c1ccccc1SC2,0.7%,-0.7%,?,-2.8%,-4.6%,.
Cc1ccc(Cl)c(NC(=O)COC(=O)c2ccccc2C(=O)c2ccc(Cl)c([N+](=O)[O-])c2)c1Cl,0.2%,?,23.1µM*,0.8%,17.8%,-24.4%
Nc1[nH]c(=O)[nH]c(=O)c1N=Cc1ccccc1,-0.8%,7.7%,6.9%,28.2µM*,.,.
Cc1nnc(NCc2ccccc2)c2ccccc12,3.6%,9.3%,-12.7%,-3.4%,2.2%,.
COc1cc(NC(=O)C(OC(=O)CNC(=O)c2ccccc2)c2ccccc2)c(OC)cc1Cl (stereo not given),.,6.9%,7.5%,.,.,.
O=C(CSc1nnc(-c2c[nH]c3ccccc23)o1)N1CCCCC1,8.0%,2.8%,?,-5.9%,-55.0%,?
Cc1csc(NC(=O)CSc2nnc(-c3ccc(S(=O)(=O)N4CCCC4)cc3)o2)n1,10.4%,-17.1%,?,28.2µM*,-19.8%,1.0%
CCOC(=O)Cc1csc(NC(=O)c2ccc3ncsc3c2)n1,-0.4%,4.0%,2.0%,-2.7%,-13.9%,1.6%
CCn1c2ccccc2c2cc(C3C(C#N)=C(C)NC(C)=C3C#N)ccc21,-0.1%,-3.3%,?,15.8µM*,-1.3%,12.6%
CN(C)/C=N/c1nc2nccc(-c3cccnc3)n2n1,-0.6%,-2.1%,-18.8%,.,0.7%,5.4%
C=CC[C@@H](CC(=O)N(CCO)Cc1ccccc1)C(=O)N[C@H](COC(=O)[C@@H](CC=C)Cc1ccc(F)cc1)Cc1ccccc1,-1.9%,-28.8%,?,-0.2%,.,-1.3%
COCCNC(=O)c1cc2c(-c3ccccc3F)nn(C)c2s1,4.3%,-6.5%,?,25.1µM*,4.7%,-4.4%
CCc1nc(NCc2ccccn2)c2oc3ccccc3c2n1,-0.5%,-11.8%,9.2µM*,-7.4%,21.3%,3.1%
O=C(O)COc1cccc(NC(=O)c2ccccc2)c1,2.0%,-5.4%,1.8%,-0.8%,-3.4%,4.3%
SMILES,Nrf2 activator,A549 tox,Nrf2 block,ClpP mod,miR-21 reporter,p53 reactivation
Cc1c(NC(=O)c2ccc(-c3cccc([N+](=O)[O-])c3)o2)cccc1-c1nc2cc(Cl)ccc2o1,30.1%,5.7%,?,-10.8%,-41.3%,.
CCCCN(CC)CCCNC(=O)c1cn(CC)c2ccc(S(=O)(=O)N3CCOCC3)cc2c1=O,-0.6%,-0.5%,3.7%,-4.7%,3.1%,.
CCOC(=O)C(NC(C)=O)(Nc1ccc(F)cc1)C(F)(F)F (stereo not given),0.3%,3.5%,.,20µM*,-6.5%,9.8%
CC(=O)OCC=C1CCC2C3CCC4=CC(=O)CCC4(C)C3C(O)CC12C (stereo not given),2.2%,2.6%,-20.9%,.,.,.
CCSC(=S)c1c(C)[nH]n(-c2ccccc2)c1=O,2.6%,?,?,1.6%,7.2%,6.2%
CC1CN(S(=O)(=O)c2ccc(C(=O)Nc3nc(-c4cc5ccccc5o4)cs3)cc2)CC(C)O1 (stereo not given),-0.3%,7.31µM*,3.66µM*,.,8.8%,-15.5%
COc1ccc(OC)c(-c2noc(CSc3nnc(Cc4ccccc4)n3-c3cccc(C)c3)n2)c1,0.0%,-22.7%,?,-2.4%,-4.7%,.
O=C(Cc1c(O)c2ccccc2[nH]c1=O)NCc1ccccc1F,-0.6%,-5.2%,-15.6%,28.2µM*,-57.2%,-0.7%
COc1cc(/C=N/N=C2/C(=O)Nc3ccccc32)cc(OC)c1O,11.2µM*,1.8%,15.8%,0.9%,-15.7%,-18.6%
Cc1c(C(=O)N2CCC2(C)C(=O)O)oc2ccccc12 (stereo not given),0.4%[9.22 µM],.,.,1.5%,.,.
O=C(Nc1ccccc1N1CCOCC1)c1ccccc1NS(=O)(=O)c1ccc(F)cc1,0.2%,3.0%,3.9%,-1.0%,3.4%,-0.9%
O=C(CSc1nncn2c1cc1sccc12)Nc1ccc(Br)cc1F,9.9%,1.0%,?,4.8%,-3.3%,.
COc1ccc2c(c1)CCc1c(C(=O)Nc3c(C)nn(Cc4ccccc4)c3C)noc1-2,-0.7%,-6.4%,20.6µM*,?,2.5%,0.8%
COc1ccc(C2C3=C(CC(C)(C)CC3=O)Nc3n[nH]c(C)c32)cc1 (stereo not given),-0.7%,-7.2%,20.6%,35.5µM*,-5.5%,-8.1%
COc1cc2cc(C(=O)N3CCOCC3)cc(-c3ccc(C)cc3)c2cc1OC,0.2%,?,18.4µM*,-16.5%,6.5%,-3.0%
Cc1nn(Cc2ccc(Cl)cc2)c(C)c1NC(=O)c1noc2c1CCc1ccccc1-2,0.2%,?,16.4µM*,1.2%,?,-1.3%
COc1cc2nc(N3CCN(C)CC3)nc(NC3CCN(C)CC3)c2cc1OC,.,.,.,4.0%,.,.
Cc1ccccc1NC(=O)c1ccc(F)c(S(=O)(=O)N2CCN(c3ccccn3)CC2)c1,2.2%,5.7%,.,-2.7%,12.2%,0.4%

# Screening results (PubChem)
